Compound activity as filed in PubChem.
MEKK3 PB1 HTS = raises or lowers MEK5 binding to the human MEKK3 PB1 domain | Q99759 | bead-based flow cytometry, Alexa488-MEK5 binding to MEKK3; actives lie on both sides; 0 = blocked by unlabeled MEK5, 100 = vehicle | binding response (% of control), % at 10 µM | 1.4% of 290,000 active;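 active = binding response more than 3 SD above or below the average of its plate-row segment, actives on both sides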;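 note: Alexa488 bead fluorescence after subtracting the streptavidin-only scavenger bead signal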
Target sequence (Q99759 whole entry, looked up, the tested form may be a part): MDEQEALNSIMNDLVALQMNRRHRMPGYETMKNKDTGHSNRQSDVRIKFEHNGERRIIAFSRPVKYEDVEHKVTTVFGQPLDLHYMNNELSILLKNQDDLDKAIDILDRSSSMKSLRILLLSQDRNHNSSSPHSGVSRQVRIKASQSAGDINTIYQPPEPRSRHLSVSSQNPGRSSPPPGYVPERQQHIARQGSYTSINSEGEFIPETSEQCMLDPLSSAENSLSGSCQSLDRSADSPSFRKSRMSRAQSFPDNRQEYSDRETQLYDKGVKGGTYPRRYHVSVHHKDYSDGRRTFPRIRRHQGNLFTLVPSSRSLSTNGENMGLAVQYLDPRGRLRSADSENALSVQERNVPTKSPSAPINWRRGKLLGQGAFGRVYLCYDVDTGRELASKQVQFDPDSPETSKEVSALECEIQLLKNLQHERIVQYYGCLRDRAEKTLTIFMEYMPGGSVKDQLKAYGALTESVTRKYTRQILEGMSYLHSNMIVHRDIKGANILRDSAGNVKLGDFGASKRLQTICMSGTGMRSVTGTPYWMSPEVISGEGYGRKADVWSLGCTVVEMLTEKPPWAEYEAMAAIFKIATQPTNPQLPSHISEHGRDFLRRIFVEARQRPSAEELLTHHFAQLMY
MEKK2wt PB1 HTS = raises or lowers MEK5 binding to wildtype human MEKK2 PB1 domain | Q9Y2U5 | bead flow cytometry, Alexa488-MEK5 binding to MEKK2 WT; actives lie on both sides | AID 1531 | binding response (% of control), % at 10 µM | 1.1% of 290,000 active; in the data active = binding response below about 67% or above about 130%
MEKK2mut PB1 HTS = signal of MEK5 binding to mutant human MEKK2 PB1 domain | bead flow cytometry, Alexa488-MEK5 binding to MEKK2 mutant | percent response, % at 10 µM | 0.35% of 290,000 active | AID 1530; in the data active = percent response above about 24%, passing the limit was not always enough
Pf gamet viab = kills late stage P. falciparum gametocytes. AID 743093. 0.065% of 150,000 active. inhibition, % at 10.9 µM. P. falciparum stage V gametocytes, ATP luminescence, 24 h;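 active = inhibition above the mean plus 3 SD of compounds within the control limits, set per campaign, cut at about 38% in these data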;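 note: 0% = DMSO wells and 100% = medium only without gametocytes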
Arbovirus inh = arbovirus infection inhibition. inhibition, % at 10 µM. 0.37% of 200,000 active. arbovirus infection cell-based antiviral screen; in the data active = inhibition above about 30%
MEKK2wt confirm = raises or lowers MEK5 binding to wildtype human MEKK2, retest; AID 1892; binding response (% of control), % at 10 µM; 2.4% of 5,900 active; shares compounds with MEKK3 PB1 HTS; bead flow cytometry, Alexa488-MEK5 binding to MEKK2 WT; actives lie on both sides; in the data active = binding response below about 16% or above about 210%; inactive = in between
MEKK2mut-MEK5 = signal of MEK5 binding to mutant human MEKK2, retest. shares compounds with MEKK3 PB1 HTS. bead flow cytometry, Alexa488-MEK5 binding to MEKK2 mutant. percent response, % at 10 µM. 2% of 5,900 active; in the data active = percent response mostly above about 71%, no sharp cut-off; inactive = mostly below about 38%;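 note: higher means compound restores mutant binding toward wildtype level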
MEKK3-MEK5 inh = confirmation of inhibitors of MEK5 binding to human MEKK3 | shares compounds with MEKK3 PB1 HTS | bead flow cytometry, Alexa488-MEK5 binding to MEKK3; stronger effect = lower value | binding response (% of control), % at 10 µM | 1.8% of 5,900 active;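 active = binding response below 72% of control, or above a set upper limit, though filed actives all read lower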;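 note: 100% = DMSO only wells and 0% = binding blocked by excess unlabeled MEK5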
Starred values were filed as active, the others as inactive; . = no result given; [ ] = another dose, or the depositor's remark. Rows were chosen to be rich in hits. Some 2.4% of all compounds tested hit in one or more screens of this group.

SMILES	MEKK3 PB1 HTS	MEKK2wt PB1 HTS	MEKK2mut PB1 HTS	Pf gamet viab	Arbovirus inh	MEKK2wt confirm	MEKK2mut-MEK5	MEKK3-MEK5 inh
COc1ccc(/C=C(\NC(=O)c2ccccc2)C(=O)NCc2cccnc2)cc1	101.0	97.0	0.0	.	.	.	.	.
CC(NC(=O)CCl)c1ccccc1Br (centres undefined)	99.0	100.0	-1.0	-6.1	.	.	.	.
CCN(CC)C(C(=O)Nc1ccc(C(C)C)cc1)c1ccc2c(c1)OCO2 (centres undefined)	118.0	134.0*	15.0	.	-4.6	117.0	6.0	101.0
O=C(O)CCC(=O)Nc1cccc(-c2nc3ccccc3o2)c1	105.0	110.0	0.0	-1.7	.	.	.	.
CCOC(=O)c1cc(NC(=O)c2ccco2)ccc1N1CCOCC1	27.0*[inhibitor]	35.0*[inhibitor]	-22.0	-7.1	-4.0	111.0	8.0	109.0
CN(C)/C=N/c1nc2nccc(-c3ccc(Cl)cc3)n2n1	93.0	91.0	-7.0	-4.0	1.8	.	.	.
O=C(CSc1nc2ccccc2c(=O)n1-c1ccc(OC(F)F)cc1)NCc1cccs1	138.0*	105.0	0.0	10.0	-14.8	100.0	0.0	102.0
COc1ccc(NC(=O)CSc2ccc(-c3cccnc3)nn2)c(OC)c1	90.0	88.0	-5.0	.	.	.	.	.
CC(C)C[C@@H](C(=O)NC1CCN(Cc2ccccc2)CC1)N1C(=O)N2CCc3c([nH]c4ccccc34)[C@@]2(C)C1=O	108.0	142.0*	20.0	.	.	135.0	26.0	109.0
O=C(NC1=NCCS1)c1cc(-c2cccc(Br)c2)nc2ccccc12	148.0*	115.0	11.0	-4.0	1.6	110.0	7.0	100.0
Cc1ccc(-c2[nH]c3ccccc3c2SCCN)cc1	105.0	134.0	26.0	-17.9	.	.	.	.
Clc1ccccc1CNCC1CCCO1 (centres undefined)	108.0	110.0	27.0*	8.6	.	104.0	5.0	104.0
C[C@@H]1CCC(=O)N(C[C@@H](C)CSc2ccccc2)CC1	103.0	110.0	-1.0	-29.1	.	.	.	.
COc1ccc2[nH]c(C)c(-c3csc(N)n3)c2c1	117.0	118.0	27.0*	.	.	101.0	0.0	101.0
O=[N+]([O-])c1cc(S(=O)(=O)N2CCCC2)ccc1NCCc1ccccc1	97.0	96.0	-1.0	-32.8	-1.8	.	.	.
COc1cc(CNC2CCCC2)cc(Cl)c1OCc1ccc(F)cc1	98.0	126.0	25.0*	.	-40.8	127.0	10.0	104.0
O=C(CCS(=O)(=O)c1ccc(Br)s1)Nc1ccccc1Br	97.0	93.0	-3.0	24.1	6.3	.	.	.
Cc1nnc(C)n1N	101.0	-3.0*[inhibitor]	-4.0	-1.0	7.9	94.0	-19.0	93.0
CN(CCc1cnn(C)c1)C(=O)C1CCC(=O)N(CC2CCCCC2)C1 (centres undefined)	104.0	104.0	3.0	.	.	.	.	.
COc1ccccc1N1CCN(C2CCCN(C(=O)CCc3ccccn3)C2)CC1 (centres undefined)	102.0	103.0	5.0	.	.	.	.	.
O=C(NCc1ccc(F)cc1)C1CC(=O)N(CCc2ccccc2)C1 (centres undefined)	2.0*[inhibitor]	3.0*[inhibitor]	-69.0	.	2.5	106.0	5.0	103.0
CCN(CC)CCOC(=O)c1ccc(N/C=C(/C#N)c2nc(-c3ccc(OC)c(OC)c3)cs2)cc1	29.0*[inhibitor]	94.0	-1.0	-11.0	.	53.0	-45.0	15.0*
CC1(C)CC[C@]2(C(=O)O)CC[C@]3(C)C(=CC[C@@H]4[C@@]5(C)CC[C@H](O)C(C)(C)[C@@H]5CC[C@]43C)[C@@H]2C1	125.0	150.0*	1.0	.	.	101.0	1.0	101.0
CCn1c(SCC(=O)N/N=C/c2ccc(O)c(OC)c2)nc2ccccc21	163.0*	112.0	1.0	5.6	-11.7	97.0	0.0	96.0
CC(OC(=O)c1ccncc1)C(=O)NC1CCCC1 (centres undefined)	102.0	103.0	6.0	-16.7	4.6	.	.	.
SMILES	MEKK3 PB1 HTS	MEKK2wt PB1 HTS	MEKK2mut PB1 HTS	Pf gamet viab	Arbovirus inh	MEKK2wt confirm	MEKK2mut-MEK5	MEKK3-MEK5 inh
CC(=O)N1CCc2cc(S(=O)(=O)CCC(=O)N3CCC(C)CC3)ccc21	97.0	95.0	-8.0	.	.	.	.	.
O=C(NCCCN1CCOCC1)c1ccc(S(=O)(=O)N2CCOCC2)cc1	103.0	103.0	5.0	.	2.9	.	.	.
N#C/C(=C/c1ccc(-c2ccc(S(N)(=O)=O)cc2)o1)c1nc2ccccc2s1	63.0*[inhibitor]	28.0*[inhibitor]	45.0	3.6	-23.5	96.0	3.0	103.0
C[C@H](NC(=O)c1nc[nH]c1C(=O)NC1CCN(C(=O)OC(C)(C)C)CC1)C(=O)OC(C)(C)C	1.0*[inhibitor]	-5.0*[inhibitor]	-44.0	14.6	5.8	101.0	-2.0	99.0
CCn1cc(Br)c(C(=O)Nc2cccc(Cl)c2)n1	0.0*[inhibitor]	-5.0*[inhibitor]	-39.0	.	-1.2	97.0	-5.0	95.0
Cc1c(CNC2CCCC2)c(C(=O)O)c(C)n1Cc1ccccc1	102.0	101.0	-1.0	-9.1	4.0	.	.	.
CCc1c(C)nc2cc(-c3ccc(OC)c(OC)c3)nn2c1N1CCCC1	2.0*[inhibitor]	-1.0*[inhibitor]	-28.0	.	-10.1	106.0	0.0	109.0
COc1ccccc1CNC(=O)c1ccc2nc3[nH]c4ccccc4c3nc2c1	94.0	85.0	-6.0	-5.0	-16.4	.	.	.
CC(C)n1cc(CN2CCCC(CO)(Cc3cccc(Cl)c3)C2)cn1 (centres undefined)	99.0	102.0	-5.0	5.8	-1.3	.	.	.
Cc1ccc(COc2ccc(/C=N/O)cc2)cc1	100.0	98.0	-2.0	-4.8	-7.3	.	.	.
Cc1nn(-c2ccccc2)c(C)c1/C=N/NC(=O)c1cc(-c2cccs2)[nH]n1	102.0	101.0	-1.0	-9.8	-4.3	.	.	.
COc1ccccc1NC(=O)Cc1nnc(SCC(=O)c2ccccc2)n1C	104.0	101.0	-2.0	.	.	.	.	.
CCc1ccc(C2=NNC(=Nc3cccc(S(=O)(=O)N(C)C)c3)SC2)cc1	128.0*	104.0	0.0	.	-26.6	101.0	-2.0	103.0
COCCN1CCC(CNCc2cn(-c3cc(C)ccc3C)nc2-c2ccccc2)C1 (centres undefined)	107.0	163.0*	9.0	1.1	-32.6	173.0	41.0	111.0
Cc1ccnc(NS(=O)(=O)c2ccc(NC(=O)c3ccc(Br)o3)cc2)n1	130.0*	118.0	1.0	-27.0	22.0	97.0	-9.0	97.0
CS(=O)(=O)Nc1cccc(C2=NN(C(=O)c3ccccc3)C(c3cccs3)C2)c1 (centres undefined)	103.0	101.0	2.0	.	.	.	.	.
COc1ccc(-c2cc3c(=O)n(CC(=O)NCc4ccc(F)cc4)ncn3n2)cc1	95.0	89.0	-6.0	.	.	.	.	.
Cc1cc(C)n(NC(=S)NC2CCCCC2)c(=O)c1C#N	84.0	89.0	-28.0	-14.2	.	.	.	.
